From PubChem BioAssay (EPA / NIEHS) come the findings set out here.

Assay [1] addresses sheep Cyclooxygenase-1 (Cox1), PTGS1 (gene 443551) (UniProt P05979). In words: NVS_ENZ_oCOX1: NovaScreen (NVS) Enzymatic Assay for sheep Cyclooxygenase-1 (Cox1) (AID 2283239).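 Also: actives reduce cyclooxygenase activity so potencies are for inhibitors.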 Summed up:
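Native ovine seminal vesicle protein serves as enzyme source in this biochemical assay. Colorimetric signal is recorded 0.66 h after chemical addition, and decreases versus the DMSO control define activity.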

The target in assay [2] is guinea pig Opioid, Kappa 1 Receptor (OpiateK), OPRK1 (gene 100135587) (UniProt P41144). In words: NVS_GPCR_gOpiateK: NovaScreen (NVS) G Protein-Coupled Receptor Assay for guinea pig Opioid, Kappa 1 Receptor (OpiateK) (AID 2283252).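 Also: active means reduced radioligand binding relative to DMSO.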 Summed up: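 Radioligand binding to kappa opioid receptor in guinea pig cerebellar membranes, read by filtration and scintillation at 2 h. Compounds first tested in duplicate at 25 uM, then actives in concentration series; signal loss fitted against DMSO.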
Chain of guinea pig Opioid, Kappa 1 Receptor (OpiateK), OPRK1 (gene 100135587) (P41144 whole entry, looked up): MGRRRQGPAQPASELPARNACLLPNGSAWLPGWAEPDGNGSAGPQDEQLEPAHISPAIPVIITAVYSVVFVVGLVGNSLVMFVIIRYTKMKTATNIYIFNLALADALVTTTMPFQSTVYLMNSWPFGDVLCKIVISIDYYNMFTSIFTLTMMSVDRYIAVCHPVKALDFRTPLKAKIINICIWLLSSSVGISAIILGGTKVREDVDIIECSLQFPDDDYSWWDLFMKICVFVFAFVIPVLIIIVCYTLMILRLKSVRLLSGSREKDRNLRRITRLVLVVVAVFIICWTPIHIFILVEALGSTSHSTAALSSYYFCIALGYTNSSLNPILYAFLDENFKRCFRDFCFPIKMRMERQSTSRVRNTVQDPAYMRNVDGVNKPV

The target in assay [3] is guinea pig Leukotriene D4 Receptor (LTD4), CYSLTR1 (gene 100135514) (UniProt Q2NNR5). Briefly: NVS_GPCR_gLTD4: NovaScreen (NVS) G Protein-Coupled Receptor Assay for guinea pig Leukotriene D4 Receptor (LTD4) (AID 2283248). Summed up: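 Guinea pig lung membrane preparation; bound radioligand measured by filter scintillation after 1 h, loss of signal versus DMSO marking displacement. Compounds tested at 25 uM in duplicate, hits retested to max 50 uM.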
Chain of guinea pig Leukotriene D4 Receptor (LTD4), CYSLTR1 (gene 100135514) (Q2NNR5 whole entry, looked up): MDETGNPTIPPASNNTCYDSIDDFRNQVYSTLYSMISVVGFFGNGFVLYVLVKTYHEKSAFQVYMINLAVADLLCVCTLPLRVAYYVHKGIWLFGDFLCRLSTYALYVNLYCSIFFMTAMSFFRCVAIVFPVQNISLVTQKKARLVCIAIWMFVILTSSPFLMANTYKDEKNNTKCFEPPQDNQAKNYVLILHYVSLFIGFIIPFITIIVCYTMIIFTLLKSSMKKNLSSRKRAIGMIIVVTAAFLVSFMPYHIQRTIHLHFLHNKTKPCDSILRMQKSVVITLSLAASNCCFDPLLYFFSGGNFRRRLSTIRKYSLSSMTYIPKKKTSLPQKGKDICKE

Assay [4] has as its target rabbit Imidazoline 2 Central (I2C), CKB (gene 100009085) (UniProt P00567). Briefly: NVS_ENZ_rabI2C: NovaScreen (NVS) Enzymatic Assay for rabbit Imidazoline 2 Central (I2C) (AID 2283228). A digest of the protocol: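 Rabbit brain membranes, cell-free; readout by filter-based scintillation counting 1.5 hours after dosing, loss of signal vs DMSO. Initial duplicate test at 25 uM, then concentration-response with 50 uM top concentration.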

Assay [5] concerns the target human Vascular Endothelial Growth Factor Receptor 2 (VEGFR2), KDR (gene 3791) (UniProt P35968). Briefly: NVS_ENZ_hVEGFR2: NovaScreen (NVS) Enzymatic Assay for human Vascular Endothelial Growth Factor Receptor 2 (VEGFR2) (AID 2283230). Summed up:
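Cell-free recombinant VEGFR2 kinase, fluorescent substrate with electrophoretic mobility-shift separation; read 1 h after dosing. Screened at 25 uM in duplicate, hits to concentration-response up to 50 uM; loss-of-signal versus DMSO.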

Assay [6] addresses bovine Dopamine Receptor (DR), Non-selective Binding, DRD1 (gene 281125) (UniProt Q95136). Briefly: NVS_GPCR_bDR_NonSelective: NovaScreen (NVS) G Protein-Coupled Receptor Assay for bovine Dopamine Receptor (DR), Non-selective Binding (AID 2283241). The procedure: (§1) NVS_GPCR_bDR_NonSelective is a biochemical, single-readout assay that uses extracted gene-proteins from Bovine striatal membranes in a tissue-based cell-free assay. Measurements were taken 1 hour after chemical dosing in a 48-well plate.NVS_GPCR_bDR_NonSelective is one of one assay component(s) measured or calculated from the NVS_GPCR_bDR_NonSelective assay. It is designed to make measurements of radioligand binding, a form of binding reporter, as detected with scintillation counting signals by Filter-based radiodetection technology.Data from the assay component NVS_GPCR_bDR_NonSelective was analyzed into 1 assay endpoint. This assay endpoint, NVS_GPCR_bDR_NonSelective, was analyzed in the positive analysis fitting direction relative to DMSO as the negative control and baseline of activity. Using a type of binding reporter, loss-of-signal activity can be used to understand changes in the binding as they relate to the gene DRD1. Furthermore, this assay endpoint can be referred to as a primary readout, because the performed assay has only produced 1 assay endpoint. To generalize the intended target to other relatable targets, this assay endpoint is annotated to the gpcr intended target family, where the subfamily is rhodopsin-like receptor. […]

For assay [7], the system named is guinea pig Muscarinic, Peripheral (Mperiperal) Receptor, Non-selective Binding, gene 100379235. Briefly: NVS_GPCR_gMPeripheral_NonSelective: NovaScreen (NVS) G Protein-Coupled Receptor Assay for guinea pig Muscarinic, Peripheral (Mperiperal) Receptor, Non-selective Binding (AID 2283250). A digest of the protocol:
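Screened in duplicate at 25 uM, hits retested in concentration series to 50 uM max, using bladder membrane radioligand displacement from guinea pig. Filtration and scintillation counting 1 h post-dose, fitted relative to DMSO.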

The target of assay [8] is human Serotonin, 5-Hydroxytryptamine Receptor 5A (5HT5A), HTR5A (gene 3361) (UniProt P47898). Briefly: NVS_GPCR_h5HT5A: NovaScreen (NVS) G Protein-Coupled Receptor Assay for human Serotonin, 5-Hydroxytryptamine Receptor 5A (5HT5A) (AID 2283251). Summed up: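 Membranes from HEK293 cells, radioligand binding read by filtration and scintillation after 1 h. Single-concentration duplicate testing at 25 uM, then concentration-response for actives; positive-direction fitting relative to DMSO.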
Chain of human Serotonin, 5-Hydroxytryptamine Receptor 5A (5HT5A), HTR5A (gene 3361) (P47898 whole entry, looked up): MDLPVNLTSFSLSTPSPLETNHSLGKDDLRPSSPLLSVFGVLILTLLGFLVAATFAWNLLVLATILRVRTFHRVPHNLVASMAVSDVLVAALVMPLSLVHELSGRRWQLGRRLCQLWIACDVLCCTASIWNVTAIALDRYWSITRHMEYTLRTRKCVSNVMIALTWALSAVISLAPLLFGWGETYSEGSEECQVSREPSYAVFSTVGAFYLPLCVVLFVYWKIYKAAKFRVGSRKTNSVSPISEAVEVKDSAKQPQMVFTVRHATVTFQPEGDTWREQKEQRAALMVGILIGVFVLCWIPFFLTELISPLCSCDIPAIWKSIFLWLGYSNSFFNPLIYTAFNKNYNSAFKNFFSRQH

The target of assay [9] is human Serotonin, 5-Hydroxytryptamine Receptor 6 (5HT6), HTR6 (gene 3362) (UniProt P50406). Briefly: NVS_GPCR_h5HT6: NovaScreen (NVS) G Protein-Coupled Receptor Assay for human Serotonin, 5-Hydroxytryptamine Receptor 6 (5HT6) (AID 2283253). A digest of the protocol:
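Filter scintillation counting of radioligand displacement from HEK293-expressed 5HT6, 1 hour post-dose, with loss of signal relative to DMSO. Single 25 uM duplicates first, with concentration series for confirmation.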

A short description of assay [10]: NVS_GPCR_bNPY_NonSelective: NovaScreen (NVS) G Protein-Coupled Receptor Assay for bovine Neuropeptide Y (NPY) Receptor, Non-selective Binding (AID 2283245). As to the method: as §1, with “NVS_GPCR_bNPY_NonSelective” for “NVS_GPCR_bDR_NonSelective”, “hippocampal” for “striatal”, “96-well plate.NVS_GPCR_bNPY_NonSelective” for “48-well plate.NVS_GPCR_bDR_NonSelective”, “NVS_GPCR_bNPY_NonSelective,” for “NVS_GPCR_bDR_NonSelective,”, “NPY.” for “DRD1.”

One may read the AC50 as the concentration at which the activity in the assay is half-maximal.

Inconclusive results are not listed. Activity calls are given as the source filed them. The calls were made as follows: active = hit-call score of the fitted dose curve at least 0.9, where 1 is the maximum; inconclusive = response in the unintended direction; inactive = score below 0.9.

Chain of sheep Cyclooxygenase-1 (Cox1), PTGS1 (gene 443551) (P05979 whole entry, looked up): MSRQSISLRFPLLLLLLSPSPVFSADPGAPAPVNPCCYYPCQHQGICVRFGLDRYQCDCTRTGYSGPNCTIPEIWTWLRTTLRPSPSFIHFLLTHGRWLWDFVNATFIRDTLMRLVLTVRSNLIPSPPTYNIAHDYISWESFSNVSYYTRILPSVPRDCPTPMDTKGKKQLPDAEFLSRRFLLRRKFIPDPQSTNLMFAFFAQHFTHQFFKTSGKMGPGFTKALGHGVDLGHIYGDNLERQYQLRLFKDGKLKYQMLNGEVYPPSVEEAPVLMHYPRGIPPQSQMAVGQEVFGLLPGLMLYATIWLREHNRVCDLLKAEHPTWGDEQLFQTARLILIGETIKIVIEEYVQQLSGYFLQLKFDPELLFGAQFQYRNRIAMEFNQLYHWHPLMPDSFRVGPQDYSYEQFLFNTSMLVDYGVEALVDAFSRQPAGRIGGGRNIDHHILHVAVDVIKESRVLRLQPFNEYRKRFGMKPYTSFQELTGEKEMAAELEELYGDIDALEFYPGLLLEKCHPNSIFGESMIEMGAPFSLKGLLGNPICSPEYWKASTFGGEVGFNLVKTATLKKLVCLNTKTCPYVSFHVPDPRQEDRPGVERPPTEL
Chain of bovine Dopamine Receptor (DR), Non-selective Binding, DRD1 (gene 281125) (Q95136 whole entry, looked up): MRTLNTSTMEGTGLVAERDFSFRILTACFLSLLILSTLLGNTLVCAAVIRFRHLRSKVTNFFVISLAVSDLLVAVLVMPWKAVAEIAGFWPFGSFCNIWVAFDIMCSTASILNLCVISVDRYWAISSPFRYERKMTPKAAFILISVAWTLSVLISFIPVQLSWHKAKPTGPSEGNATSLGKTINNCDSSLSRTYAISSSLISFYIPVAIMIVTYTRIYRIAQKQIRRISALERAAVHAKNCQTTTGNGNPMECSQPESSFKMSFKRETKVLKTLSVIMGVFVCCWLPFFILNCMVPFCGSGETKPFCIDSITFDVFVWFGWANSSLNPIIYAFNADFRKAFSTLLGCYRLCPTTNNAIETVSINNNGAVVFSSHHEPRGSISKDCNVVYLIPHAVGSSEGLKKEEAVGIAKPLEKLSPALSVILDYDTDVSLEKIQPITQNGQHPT
Chain of human Serotonin, 5-Hydroxytryptamine Receptor 6 (5HT6), HTR6 (gene 3362) (P50406 whole entry, looked up): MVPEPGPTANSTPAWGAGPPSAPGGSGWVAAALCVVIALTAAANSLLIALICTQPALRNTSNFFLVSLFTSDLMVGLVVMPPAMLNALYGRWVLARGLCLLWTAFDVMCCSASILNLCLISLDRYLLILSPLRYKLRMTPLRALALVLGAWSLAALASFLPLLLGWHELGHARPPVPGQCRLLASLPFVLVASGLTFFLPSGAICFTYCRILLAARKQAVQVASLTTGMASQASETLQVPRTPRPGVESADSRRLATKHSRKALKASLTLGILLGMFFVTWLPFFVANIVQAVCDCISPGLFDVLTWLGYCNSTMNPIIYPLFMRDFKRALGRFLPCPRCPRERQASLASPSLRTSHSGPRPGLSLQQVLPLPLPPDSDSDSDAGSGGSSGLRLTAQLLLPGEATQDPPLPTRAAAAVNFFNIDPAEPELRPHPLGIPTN
Chain of rabbit Imidazoline 2 Central (I2C), CKB (gene 100009085) (P00567 whole entry, looked up): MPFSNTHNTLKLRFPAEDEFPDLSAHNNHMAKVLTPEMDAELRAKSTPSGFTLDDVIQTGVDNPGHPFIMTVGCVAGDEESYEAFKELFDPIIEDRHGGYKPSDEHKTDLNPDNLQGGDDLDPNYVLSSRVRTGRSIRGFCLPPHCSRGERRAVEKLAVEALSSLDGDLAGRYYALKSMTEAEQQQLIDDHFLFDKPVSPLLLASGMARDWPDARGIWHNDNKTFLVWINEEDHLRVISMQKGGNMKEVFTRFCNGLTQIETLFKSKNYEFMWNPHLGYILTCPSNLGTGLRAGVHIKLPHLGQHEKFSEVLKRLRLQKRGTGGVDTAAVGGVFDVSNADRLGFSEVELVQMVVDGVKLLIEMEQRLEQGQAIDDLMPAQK
Chain of human Vascular Endothelial Growth Factor Receptor 2 (VEGFR2), KDR (gene 3791) (P35968 whole entry, looked up): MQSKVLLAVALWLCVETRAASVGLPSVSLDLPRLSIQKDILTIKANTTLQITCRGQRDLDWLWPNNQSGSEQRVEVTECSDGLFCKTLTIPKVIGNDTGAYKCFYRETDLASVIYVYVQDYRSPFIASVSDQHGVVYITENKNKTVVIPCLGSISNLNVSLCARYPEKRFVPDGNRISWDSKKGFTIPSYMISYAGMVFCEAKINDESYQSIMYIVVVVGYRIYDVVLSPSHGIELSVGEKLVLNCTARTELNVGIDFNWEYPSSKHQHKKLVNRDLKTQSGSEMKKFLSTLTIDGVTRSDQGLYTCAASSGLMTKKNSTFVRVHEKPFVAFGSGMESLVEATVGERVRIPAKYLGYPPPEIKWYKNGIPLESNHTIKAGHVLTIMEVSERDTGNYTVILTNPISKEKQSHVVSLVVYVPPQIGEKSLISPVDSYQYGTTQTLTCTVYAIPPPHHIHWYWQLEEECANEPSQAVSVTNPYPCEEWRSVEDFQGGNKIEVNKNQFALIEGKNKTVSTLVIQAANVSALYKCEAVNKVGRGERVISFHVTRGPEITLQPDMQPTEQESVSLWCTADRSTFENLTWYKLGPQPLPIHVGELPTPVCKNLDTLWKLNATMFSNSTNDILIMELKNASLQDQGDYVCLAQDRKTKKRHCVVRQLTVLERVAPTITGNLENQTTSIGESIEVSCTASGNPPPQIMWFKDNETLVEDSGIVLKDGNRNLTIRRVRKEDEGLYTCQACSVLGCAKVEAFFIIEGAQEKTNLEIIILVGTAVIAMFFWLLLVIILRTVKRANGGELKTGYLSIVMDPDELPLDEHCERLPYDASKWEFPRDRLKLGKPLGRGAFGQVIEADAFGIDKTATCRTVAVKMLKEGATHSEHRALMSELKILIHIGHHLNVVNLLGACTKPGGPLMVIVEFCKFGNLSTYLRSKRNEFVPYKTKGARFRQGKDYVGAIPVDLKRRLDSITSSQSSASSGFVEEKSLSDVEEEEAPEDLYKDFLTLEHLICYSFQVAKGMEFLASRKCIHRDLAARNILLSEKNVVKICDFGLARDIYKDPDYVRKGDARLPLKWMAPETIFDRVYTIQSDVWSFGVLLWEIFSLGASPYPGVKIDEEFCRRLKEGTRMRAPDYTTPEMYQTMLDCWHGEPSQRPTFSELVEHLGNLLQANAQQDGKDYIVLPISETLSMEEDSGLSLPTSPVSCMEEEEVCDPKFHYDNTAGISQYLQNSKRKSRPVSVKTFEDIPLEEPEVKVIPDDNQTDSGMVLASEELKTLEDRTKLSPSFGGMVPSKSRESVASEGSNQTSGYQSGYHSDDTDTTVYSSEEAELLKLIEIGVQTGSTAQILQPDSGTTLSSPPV

For the compound `CCCCCCCCCCCCS`, in [1], the AC50 was 25 µM (active). On to `O=S1(=O)CC(Cl)(Cl)C(Cl)(Cl)C1`, for which, in assay [2], the outcome was inactive.

Regarding `COc1ccccc1NC(=O)CC(C)=O`, the AC50 in assay [1] is 14.6 µM (active).

Turning to `CC(=O)CCC=C(C)CCC=C(C)C`, the half-maximal activity concentration (AC50) in [1] is 43.3 µM (active).

For the compound `C#C[C@]1(O)CC[C@H]2[C@@H]3CCc4cc(O)ccc4[C@H]3CC[C@@]21C`, the outcome in [3] was inactive. For `O=C(c1ccc(OCCN2CCCCC2)cc1)c1c(-c2ccc(O)cc2)sc2cc(O)ccc12`, the concentration at half-maximal activity (AC50) is 10.3 µM (active) in assay [4]; 3.07 µM (active) in [5]; 1.02 µM (active) in assay [6]; 5.18 µM (active) in assay [7]; 3.5 µM (active) in assay [8]; 508 nM (active) in [2]. Also, in [9], the AC50 was 3.57 µM (active). For the compound `Cc1cc(N)n(-c2ccccc2)n1`, in [1], the outcome was inactive. Take `Cc1cc(O)c(C)c(C)c1O`: the outcome in assay [2] was inactive. Still for that read-out and setting: the value for `CCCCCC1C(=O)CCC1CC(=O)OC` (stereo not drawn) was “inactive”. For `c1ccc(Sc2ccccc2)cc1`, the call in assay [1] was inactive. The same measure, in the same setting: the value for `CC(=O)c1ccc(C)cc1` was “inactive”. Take `C=CCOCC(O)CO` (stereo not drawn): the AC50 in assay [1] was 25 µM (active). For the compound `O=C1OC2(c3ccc(O)cc3Oc3cc(O)ccc32)c2ccccc21`, in assay [1], the concentration at half-maximal activity (AC50) was 18.2 µM (active). Besides, the compound was called inactive in assay [3] and in assay [2].

In the case of `CC(O)COCC(C)O` (stereo not drawn), the compound was classed as inactive in [1]. Regarding `O=[N+]([O-])c1cc(N(CCO)CCO)ccc1NCCO`, in assay [3], the compound was called inactive. Take `Cc1ccc(C(C)(C)O)cc1`: the compound was called inactive in [1]. With `CC/C(=C(\c1ccccc1)c1ccc(OCCN(C)C)cc1)c1ccccc1`, the compound was classed as inactive in assay [4], in assay [6] and in assay [2]. Moreover, the half-maximal activity concentration (AC50) in [10] was 22.9 µM (active); in assay [7] it was 19.1 µM (active); in assay [8] it was 6.95 µM (active); in assay [9], 6.32 µM (active).

Take `CC1=CC(C)C(C=O)C(C)C1` (stereo not drawn) (tested in a mixture with another compound): the outcome in assay [3] was inactive. Consider `CC(C)(O)CCc1ccccc1`, for which, in assay [1], the outcome was inactive.
